# Screening results (PubChem)
# JMJD2A Tudor inh – inhibitors of human JMJD2A Tudor domain; O75164; AlphaScreen JMJD2A-Tudor / H3K4me3 peptide binding; Potency, µM (highest dose often 114 µM), for the others: at the top dose activity change, negative = inhibition, most hits filed as inhibitors; hit rate 4.4% among 390,000; AID 504339; also: potency is read from the fitted curve at half-maximal effect; % is scaled to controls: 0 for no effect and ±100 for the full control effect; nearly all actives have a fitted effect of over 50% in size
# G9a inh – inhibitors of human histone lysine methyltransferase G9a | Potency, µM (doses to about 102 µM), for the others: at the top dose activity, negative = inhibition, actives largely listed as inhibitors | hit rate 8.8% among 350,000 | AID 504332 | Q96KQ7 | G9a H3K9 monomethylation, AlphaScreen, 2 h; also: potency is read from the fitted curve at half-maximal effect; % is scaled to controls: 0 for no effect and ±100 for the full control effect; nearly all actives have a fitted effect of over 75% in size
# Target sequence (Q96KQ7 913-1193 limits assumed): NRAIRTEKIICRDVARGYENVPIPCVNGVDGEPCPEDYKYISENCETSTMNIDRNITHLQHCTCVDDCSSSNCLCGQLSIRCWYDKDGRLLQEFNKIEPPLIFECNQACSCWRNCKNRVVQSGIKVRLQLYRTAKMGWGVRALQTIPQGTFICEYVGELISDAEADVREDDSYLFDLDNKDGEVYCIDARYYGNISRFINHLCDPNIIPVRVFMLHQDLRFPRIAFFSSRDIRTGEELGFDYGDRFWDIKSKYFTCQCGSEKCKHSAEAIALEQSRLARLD
#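 G9a (20 nM) was preincubated 15 min with compound, then reacted 2 h at room temperature with 500 nM biotin-H3K9 peptide and 20 µM SAM. Monomethyl-H3K9 detected by AlphaScreen using anti-H3K9me1 antibody.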
# PI5P4K alpha inh – blocks human PI5P4K alpha kinase activity | max response, % | AID 652105 | hit rate 1.2% among 330,000 | PI5P4Kalpha enzyme, ADP-Glo luminescence, 60 min; hits give low values; active = max response of -50% or lower; inconclusive = between -30% and -50%; inactive = -30% or higher; also: value at the top dose of about 77 µM; % is scaled to controls: 0 for no effect and ±100 for the full control effect
#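 Controls without substrate or without enzyme flank wells where PI5P4Kalpha converts substrate using 5 microM ATP (final). Incubation lasts 60 minutes at room temperature; ADP formed is read by ADP-Glo luminescence.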
# HP1b chromo inh – HP1-beta chromodomain-methylated histone interaction inhibition | Potency, µM (doses to about 114 µM), for the others: at the top dose activity change, negative = inhibition, usual class: inhibitors | hit rate 0.56% among 390,000 | AlphaScreen HP1-beta / biotin-H3K9me3 peptide binding | AID 540317 | P83916; also: potency is read from the fitted curve at half-maximal effect; nearly all actives have a fitted effect of over 70% in size
# Target sequence (P83916 whole entry, looked up): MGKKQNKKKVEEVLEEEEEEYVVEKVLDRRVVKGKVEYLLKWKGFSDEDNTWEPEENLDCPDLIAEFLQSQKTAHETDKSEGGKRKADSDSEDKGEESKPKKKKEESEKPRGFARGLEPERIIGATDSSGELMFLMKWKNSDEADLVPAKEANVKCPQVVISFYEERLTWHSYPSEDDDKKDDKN
#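 Compound inhibition of the preformed complex between 50 nM HP1-beta and 50 nM biotinylated H3K9me3 peptide was read by AlphaScreen. Buffer was PBS pH 7.4 with 0.01% Tween-20. Incubations ran 30 min at room temperature, with 10 ug/mL donor/acceptor beads.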
# BAZ2B inh – blocks human BAZ2B; hit rate 4.4% among 360,000; AlphaScreen BAZ2B-H3K14Ac peptide displacement; Potency, µM (titrated, usually from 114 µM), for inactives: at the highest dose activity change, negative = inhibition, usual class: inhibitors; also: potency is read from the fitted curve at half-maximal effect; % is scaled to controls: 0 for no effect and ±100 for the full control effect; nearly all actives have a fitted effect of over 60% in size
#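 In this displacement format the biotinylated H3(5-23) peptide acetylated at Lys14 serves as ligand at 50 nM, with BAZ2B at 50 nM in PBS pH 7.4 containing 0.01% Tween-20. Donor and acceptor beads are 10 ug/mL final.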
# PLK1 PBD inh – PLK1 (human) polo-box domain binding inhibition; hit rate 2.8% among 360,000; Plk1 PBD binding of FITC phosphopeptide, fluorescence polarization; Potency, µM, without a hit: max response, negative = inhibition, most hits filed as inhibitors; also: potency is read from the fitted curve at half-maximal effect; series mostly up to about 57 µM; % is scaled to controls: 0 for no effect and ±100 for the full control effect; nearly all actives have a fitted effect of over 65% in size
# Numbers without * were called inactive; ? = inconclusive; / = no result given; [ ] = remark or other dose. A selection: hits, their analogues and other compounds. The true share with any hit is near 12%. Unless noted, calls follow the shape of the dose curve; as a rule, active = well fitted curve in the direction sought with a large enough effect; inconclusive = small, poorly fitted or top-dose-only effect, or another doubt; inactive = no such curve, though single readings can be large; an effect the other way counts as inactive or inconclusive.
SMILES,JMJD2A Tudor inh,G9a inh,PI5P4K alpha inh,HP1b chromo inh,BAZ2B inh,PLK1 PBD inh
CC(=O)c1ccc(OCCCC(=O)Nc2cc(S(=O)(=O)N3CCCCC3)ccc2C)cc1,-10%,35µM*,-7,21%,-7%,-21%
COC(=O)c1cc(NC(=O)c2cccc(C(F)(F)F)c2)c(=O)oc1C/C=N/OCc1cccc(Cl)c1Cl,-21%[11.4 µM],40µM*,-26,-21%,-6%,-8%
CCOC(=O)c1c(NC(=S)Nc2ccc(OCC)cc2)sc2c1CCN(C)C2,-17%,50µM*,-17,-10%,?,?
COc1cccc(-n2nnnc2SCC(=O)Nc2ccc(C(C)=O)cc2)c1,?,-7%[59 µM],-9,-13%,0%,24µM*
Cc1cccc(OCC(=O)OCc2cc(=O)n3nc(C4CC4)sc3n2)c1,-13%,6%[59 µM],/,69%,-22%,/
CCNC(=O)C1(C)CCN(Cc2noc(-c3c(C)noc3C)n2)C1 (stereo not drawn),/,/,3,/,/,-5%
Cc1ccc(S(=O)(=O)Nc2nsc(N)n2)cc1,2%,32µM*,-3,5%,-6%,-6%
COc1cccc(-n2ccnc2SCC(=O)Nc2ccc(Cl)c(Cl)c2)c1,-14%,2%[59 µM],/,-3%[57 µM],?,/
Cc1nc(N2CCCC2)ncc1C(=O)Nc1ccc(F)cc1F,-4%,11%[59 µM],/,21%,-6%,/
CC(C)OC(=O)c1ccccc1C(=O)c1ccc(N)c([N+](=O)[O-])c1,-30%,13µM*,0,0%,-26%,-4%
CCOc1ccccc1CN1CCc2nc(Nc3ccc4c(c3)OCCO4)ncc2C1,56µM*,?,/,?,40µM*,/
Cc1c(P(=S)(c2ccccc2)c2ccccc2)[n+]2ccccc2n1CC(=O)c1ccccc1,-26%,/,/,/,/,/
COC1(NC(=O)c2ccccc2)C(C)=CC(=O)C=C1C,-18%,45µM*,2,?,-1%,-27%
O=C(Nc1cccc2[nH]ncc12)NS(=O)(=O)c1ccccc1,-5%,40µM*,-1,37%,?,-5%
CC(NC(=O)CSc1nc2sc3c(c2c(=O)n1-c1ccccc1)CCCC3)c1ccccc1 (stereo not drawn),-26%,15%[59 µM],/,11%,6%,-7%
O=C(NNC(=O)c1ccc([N+](=O)[O-])cc1C(=O)O)c1ccncc1,-9%,2%,0,16%,-5%,0%
Cc1nn(-c2ccccc2)c(N)c1N=Nc1cccc(S(=O)(=O)N2CCOCC2)c1,?,?,3,?,28µM*,-2%
Cc1nc(N)sc1-c1csc(Nc2ccc(Cl)cn2)n1,?,10µM*,/,?,?,?
CCCCc1ccc(S(=O)(=O)NC(=O)C2(C)CCN2C(=O)C/C=C/c2ccccc2)cc1 (stereo not drawn),/,/,1,/,/,-27%
CCCSc1nc2c([nH]c3ccccc32)c(=O)n1C,0%,15%[59 µM],/,27%[57 µM],1%,/
CCOC(=O)/C(C#N)=N/Nc1ccc(S(=O)(=O)Nc2cc(OC)nc(OC)n2)cc1,-6%,/,4,16%,/,2%
COc1ccc(/C=C(\C#N)c2nc3ccccc3[nH]2)cc1O,?,?,-8,5%,-29%,?
CCOc1ccc(NC(=S)NNC(=O)c2ccc(Br)cc2)cc1,?,35µM*,-6,0%,-38%,?
CCOc1ccc(CCNC(=O)Cn2nnc(-c3ccc(C(F)(F)F)cc3)n2)cc1OCC,-7%,3%[59 µM],/,32%,?,/
CCCCn1c(NS(=O)(=O)c2ccccc2)c(S(=O)(=O)c2ccc(C)cc2)c2nc3ccccc3nc21,23%,1%[59 µM],4,53%,14%,27µM*
CCc1ccccc1NC(=O)COC(=O)C1C2CC3OC(=O)C1C3C2 (stereo not drawn),-6%,1%,-6,26%,-25%,0%
CCCn1c(N)c(C(=O)CN(C)CC(=O)Nc2ccc(F)cc2)c(=O)[nH]c1=O,-11%,10%[59 µM],-4,23%,10%,2%
Cc1cc(-n2c(C)cc(C(=O)CN3C(=O)NC4(CCCCCC4)C3=O)c2C)no1,-21%,18%[2.33 µM],/,7%,?,-2%
